# This is a sample that favours compounds with a hit; in the whole collection about 6.5% have one here.
# DPM-DC inhibit: inhibitors of Streptococcus pneumoniae diphosphomevalonate decarboxylase; purified DPM-DC, PK/LDH coupled NADH fluorescence; calls only at 10 µM; hit rate 0.49% among 65,000; AID 556;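 active means the 320 compounds with the highest percent inhibition in the single-dose primary screen, excluding strongly autofluorescent ones, cut at about 32% in these data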;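 further: kinetic rate of NADH fluorescence loss reporting ADP formed by the decarboxylase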
# MK inhibit: S. pneumoniae mevalonate kinase inhibition | inhibition, % at 10 µM | purified MK, PK/LDH-coupled NADH absorbance 340 nm | AID 555 | hit rate 0.48% among 65,000;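 active means ranked among the strongest by inhibition in the single 10 µM screen, a fixed top-ranked set picked for dose follow-up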
# Autofluor 339: intrinsic fluorescence of library compounds, ex339/em460 – biochemical, MLSMR library, data from DPM-DC assay, artefact control, profiling panel; compound autofluorescence, ex339/em460 nm, NADH buffer; stronger effect = higher value; 1 = no-compound wells, NADH background; fluorescence fold increase at 10 µM; hit rate 5.5% among 65,000;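 active means at 10 µM, mean starting fluorescence two-fold or more over control wells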;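 further: signal is the first read of a kinetic run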
# PMK inhibit: blocks S. pneumoniae phosphomevalonate kinase | inhibition, % at 10 µM | purified PMK, PK/LDH-coupled NADH absorbance 340 nm | hit rate 0.49% among 65,000 | AID 539;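 active means top-ranked compounds by inhibition in the single 10 µM screen, taking a fixed number of the strongest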
# NADH coupling: inhibitors of enzymes used to reach an NAD/NADH endpoint | coupled PK/LDH NADH assays, four targets | IC50, µM (highest dose often 10 µM) | hit rate 0.02% among 65,000;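 active means single-dose screening hits from any of four coupled enzyme assays that gave an IC50 when retested across doses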;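 further: the DPM-DC format reads NADH fluorescence rather than 340 nm absorbance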
# A340 absorber: absorbance at 340 nm. compound absorbance at 340 nm, fold over control. fold change at 10 µM. 65,000 tested, under 10 active;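 active means at 10 µM dose, initial 340 nm absorbance at least 2 fold that of control wells; inactive means change under 2 fold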;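 further: initial absorbance extrapolated from kinetic A340 decline of NADH oxidation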
# Numbers stand for hits; - = inactive; . = not tested or not shown; + = active, no number.
SMILES,DPM-DC inhibit,MK inhibit,Autofluor 339,PMK inhibit,NADH coupling,A340 absorber
COc1cccc2cc(C(=O)n3ccc(C)n3)c(=O)oc12,-,-,-,-,-,-
CCCC(=O)Nc1cc(OC)c(OC)cc1C(=O)O,-,-,-,-,-,-
CCCS(=O)(=O)N1CCC(C(=O)NCCCOCC)CC1,-,-,-,-,-,-
COc1cc(C2Nc3ccccc3C(=O)N2c2ccccc2OC)ccc1O (stereo unspecified),.,-,5.1,-,-,-
CCN(C(=O)c1cc2cc3ccc(C)cc3nc2o1)c1ccc(OC)cc1,-,-,-,-,-,-
COc1ccc(-c2nnc(-c3cccs3)o2)cc1OC,.,-,2.5,-,-,-
CCCc1cc(=O)oc2c(CN3CCCC3)c(O)ccc12,.,-,2.3,-,-,-
O=C(CN1C(=O)c2ccccc2C1=O)Nc1ccc(-c2nc3ccccc3o2)cc1,-,-,-,-,-,-
Cc1cccc(NC(=O)c2cc3n(n2)C(C(F)(F)F)CC(c2ccc4c(c2)OCO4)N3)c1 (stereo unspecified),-,-,-,-,-,-
Cc1nc(Nc2ncc3c(n2)CCCC3=O)nc2ccccc12,-,-,-,-,-,-
Cc1ccc(S(=O)(=O)N2CCCC2C(=O)NC2=NCCS2)cc1 (stereo unspecified),-,-,-,-,-,-
CC(=O)Nc1ccc(S(=O)(=O)c2c(N)n(CCN3CCOCC3)c3nc4ccccc4nc23)cc1,.,-,2.27,-,-,-
O=C(CSc1nnc(-c2ccccc2)o1)OCc1ccccc1,-,-,-,-,-,-
CCCCC(=O)Nc1cccc(-c2nc3ncccc3o2)c1,-,-,2.3,-,-,-
Cc1ccc(S(=O)(=O)n2nc(-c3cccnc3)nc2N)cc1,-,-,-,-,-,-
CC(=O)Nc1nc2ccccc2n1CCN1CCOCC1,-,-,-,-,-,-
COc1ccc(-n2nc(C(=O)NCc3ccco3)c3c4ccccc4n(C)c3c2=O)cc1,.,-,4.8,-,-,-
CCOC(=O)CC1C(=O)NCCN1C(=O)c1cc2c(=O)n3ccccc3nc2s1 (stereo unspecified),.,-,2.1,-,-,-
CCCc1nnc(NC(=O)CN2CCOCC2)s1,+,-,-,-,-,-
Fc1ccc(-c2cc3nc(-c4ccccc4)cc(N4CCN(CCN5CCOCC5)CC4)n3n2)cc1,.,-,3.7,-,-,-
Cc1ccc2nc3c(cc(C#N)c(=O)n3-c3nccs3)c(=O)n2c1,.,-,3.8,-,-,-
Oc1ccc(CN2CCCCC2)nc1-c1ccccc1,-,-,3.29,-,-,-
Cc1ccc2cc(C#N)c(NCCNC(=O)C3CC3)nc2c1C,-,-,3.17,-,-,-
N#Cc1nc(COc2ccccc2Cl)oc1NCc1ccc(F)cc1,-,-,-,-,-,-
CCCCOC(=O)Nc1cccc(C(C)=O)c1,-,-,-,-,-,-
SMILES,DPM-DC inhibit,MK inhibit,Autofluor 339,PMK inhibit,NADH coupling,A340 absorber
CC(NC(=O)CSc1nc2ccccc2c(=O)n1CCCO)c1ccccc1 (stereo unspecified),-,-,-,-,-,-
Cc1cccc(-n2c(N)cc(=O)[nH]c2=S)c1,-,-,-,-,-,-
CCn1c(=NC(=O)c2ccc(S(=O)(=O)N3CCOCC3)cc2)sc2cccc(OC)c21,.,-,4.7,-,-,-
COc1ccc(-c2cc(C(F)(F)F)nc(SCCC(=O)N3CCOCC3)n2)cc1,-,-,2,-,-,-
CCOc1ccc2cc(C#N)c(SCC(=O)N3CCC(C)CC3)nc2c1,-,-,2.47,-,-,-
COCCN(CCOC)Cc1cc(=O)oc2cc3c(cc12)CCC3,-,-,-,-,-,-
CCOC(=O)c1cc(-c2ccco2)nc2c1c(C)nn2CCC#N,.,-,2.43,-,-,-
COC(=O)c1ccccc1NC(=O)c1ccc2c(c1)C(=O)N(Cc1ccco1)C2=O,+,-,3.06,-,-,-
O=C1OCC(c2ccccc2)=C1c1ccc(S(=O)(=O)N2CCOCC2)s1,-,-,-,-,-,-
Cc1cc2oc(=O)cc(Cn3ccnc3)c2cc1C,-,-,-,-,-,-
CCN=C1SC(CC(=O)Nc2sc(C)c(C)c2C(=O)OC)C(=O)N1CC (stereo unspecified),-,.,-,-,-,-
O=C(O)CCCC(=O)Nc1ccc(Br)cc1C(=O)O,-,-,-,-,-,-
